KAT2A inh = GCN5L2 (KAT2A) acetyltransferase inhibition | Q92830 | GCN5L2 HAT assay, ThioGlo1 CoA-SH fluorescence | actives 0.21% (n = 390,000) | Potency, µM (doses to about 58.9 µM), without a hit: at the highest dose activity change, negative = inhibition, actives largely listed as inhibitors
Target sequence (Q92830 whole entry, looked up): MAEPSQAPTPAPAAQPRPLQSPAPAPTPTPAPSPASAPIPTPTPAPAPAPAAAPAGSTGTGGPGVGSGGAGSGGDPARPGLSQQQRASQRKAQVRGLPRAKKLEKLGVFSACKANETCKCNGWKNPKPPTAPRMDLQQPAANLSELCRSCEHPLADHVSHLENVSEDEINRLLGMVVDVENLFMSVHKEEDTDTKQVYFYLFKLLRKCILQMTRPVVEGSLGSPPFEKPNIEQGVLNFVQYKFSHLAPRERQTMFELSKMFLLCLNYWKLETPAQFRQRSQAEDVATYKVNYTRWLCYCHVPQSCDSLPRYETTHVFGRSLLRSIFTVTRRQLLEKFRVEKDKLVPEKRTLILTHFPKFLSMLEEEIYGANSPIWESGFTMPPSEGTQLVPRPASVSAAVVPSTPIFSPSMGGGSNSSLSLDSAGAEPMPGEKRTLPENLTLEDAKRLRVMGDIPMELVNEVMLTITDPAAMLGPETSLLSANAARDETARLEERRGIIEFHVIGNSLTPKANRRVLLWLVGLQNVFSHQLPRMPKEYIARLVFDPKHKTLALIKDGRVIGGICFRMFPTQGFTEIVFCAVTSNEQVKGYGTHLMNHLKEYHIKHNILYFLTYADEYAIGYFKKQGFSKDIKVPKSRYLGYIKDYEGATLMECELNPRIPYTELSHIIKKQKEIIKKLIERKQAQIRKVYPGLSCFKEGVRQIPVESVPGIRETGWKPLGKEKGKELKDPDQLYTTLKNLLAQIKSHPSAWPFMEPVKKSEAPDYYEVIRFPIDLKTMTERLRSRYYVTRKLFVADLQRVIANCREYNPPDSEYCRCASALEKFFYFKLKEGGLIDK
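Free CoA generated was detected with ThioGlo1 (50uM) fluorescence at Ex340nm/Em540nm, read immediately and after 20 min at room temperature. Enzyme, 20 nM in HEPES pH 7.5 buffer, saw compounds 15 min before adding 75uM H3(1-25) peptide and 70uM acetyl-CoA.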
TDP1 inh = TDP1 (human) enzyme inhibition; AID 485290; Potency, µM (top dose mostly 130 µM), without a hit: top-dose activity change, negative = inhibition, most hits filed as inhibitors; recombinant TDP1, AlphaScreen DNA substrate cleavage; actives 0.28% (n = 350,000); note: nearly all actives have a fitted effect of over 40% in size
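Tdp1 1 nM final; 15 min RT w/ cpd; substrate 15 nM, 5 min; beads 10 ug/ml, 10 min; AlphaScreen read. Neg ctrl: no enzyme.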
DT40 TDP1 no CPT = qHTS for Inhibitors of human tyrosyl-DNA phosphodiesterase 1 (TDP1): qHTS in cells in absence of CPT; DT40 Tdp1-/- hTDP1 cells, no CPT, ATP luminescence, 48 h; Potency, µM (series often up to 46.2 µM), for inactives: at the top dose activity change, negative = growth inhibition, most hits filed as inhibitors; actives 15% (n = 420,000); AID 686978, 2013; note: nearly all actives have a fitted effect of over 55% in size
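A cellular qHTS used chicken DT40 cells lacking endogenous Tdp1 but carrying stably transfected human TDP1. Compounds were applied without camptothecin, and cell growth kinetics were judged by ATP-dependent luminescence after ≥48 hr.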
VDR inhibitor = blocks the human vitamin D receptor; P11473; VDR-SRC2-3 peptide fluorescence polarization, 2 h; Potency, µM, inactives show max response, negative = inhibition, usual class: inhibitors; actives 0.93% (n = 400,000); AID 504847
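Two reagent solutions held at 4 deg C in the dark were dispensed, compounds pinned at 23 nl, and the mixture incubated 2 h at room temperature. Read-out: fluorescence polarization of VDR–SRC2-3 peptide binding.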
TDP1 cell CPT = growth inhibition of DT40 Tdp1-/-;hTDP1 cells with camptothecin (screen for TDP1 inhibitors); chicken DT40 Tdp1-/-;hTDP1 cells + 20 nM CPT, ATP luminescence, 48 h; Potency, µM (highest dose often 46.2 µM), for the others: at the top dose activity change, negative = growth inhibition, actives largely listed as inhibitors; actives 12% (n = 420,000); note: nearly all actives have a fitted effect of over 55% in size
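Cell growth measured by CellTiter-Glo luminescence after a minimum 48 h, 37 C compound exposure with 20 nM CPT in Tdp1-knockout DT40 cells stably expressing hTDP1, seeded 400/well; qHTS titration format.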
PLK1 PBD block = inhibitors of human PLK1 polo-box domain binding; Plk1 PBD binding of FITC phosphopeptide, fluorescence polarization; Potency, µM, inactives show max response, negative = inhibition, most hits filed as inhibitors; actives 2.8% (n = 360,000); AID 720504; note: series mostly up to about 57 µM; nearly all actives have a fitted effect of over 65% in size
* hit, by the source's call; u = inconclusive; x = no result given; [ ] = remark or other dose. Rows were chosen to be rich in hits. Some 18% of all compounds tested hit in one or more screens of this group. Calls come from the whole dose curve; as a rule, active = well fitted curve in the direction sought with a large enough effect; inconclusive = small, poorly fitted or top-dose-only effect, or another doubt; inactive = no such curve, though single readings can be large; an effect the other way counts as inactive or inconclusive. % is set by controls: 0 for no effect and ±100 for the full control effect; potency is the fitted concentration of half-maximal effect.

SMILES	KAT2A inh	TDP1 inh	DT40 TDP1 no CPT	VDR inhibitor	TDP1 cell CPT	PLK1 PBD block
O=C(c1ccccc1)N(Nc1ccccc1)c1ccccc1	-3.0%	-8.6%	u	7.2%	-7.7%	-0.7%
CC(=O)c1cccc(-c2ccc3c(c2)C(C)(Cc2ccc(S(C)(=O)=O)cc2)C(=O)N3)c1 (stereo unspecified)	x	x	-25.3%	x	u	1.9%
CCCCn1c(C)cc2c(c1=O)C1O[C@](c3ccsc3)(Cc3cc(OC)c(OC)cc31)O2	-3.5%[12.7 µM]	x	x	x	x	x
COc1ccc(C(=O)C2CCCN(Cc3cccn3-c3cccnc3)C2)cc1OC (stereo unspecified)	-3.2%	x	14.6µM*	-2.3%	16.4µM*	-4.2%
CCOC(=O)N1CCN(CC(=O)Nc2nc3ccc(OC)cc3s2)CC1	-6.9%	x	u	4.6%	u	6.1%
COc1cccc(NC(=O)CN(C)C(=O)c2cc(-c3ccccc3)nc3ccc(C)cc23)c1	x	x	10.3µM*	-3.9%	13µM*	6.1%
COc1ccc(S(=O)(=O)N2CCOCC2)cc1C(=O)NCc1c(C)nn(Cc2ccccc2)c1C	x	x	0.4%	3.8%	u	3.6%
O=C(O)CCN1C(=O)C2C3CC(C2C1=O)C1C(c2ccccc2)c2sc(=O)n(-c4ccccc4)c2SC31 (stereo unspecified)	-9.6%	2.5%	-0.3%	u	11.2%	42.3µM*
O=C(/C=C/c1cccnc1)c1cccc(O)c1	-2.8%	x	2.91µM*	u	2.91µM*	-13.1%
NC(N)=NN=C1c2ccccc2-c2ccccc21	-9.0%	x	u	-7.1%	27.3%	-5.1%
Cc1cccc(N(C(=O)CNC(=O)c2cccs2)C(C(=O)NC2CCCC2)c2ccncc2)c1 (stereo unspecified)	-3.3%	x	1.8%	-3.9%	-1.0%	3.1%
CCOc1ccc(S(=O)(=O)Nc2cc3c(C(=O)OCc4ccccc4)c(C)oc3c3ccccc23)cc1	5.4%	x	29.1µM*	-21.0%	11.6µM*	x
C[C@@H](C(O)c1ccccc1)N(C)C(=O)CCc1ccccc1 (stereo partly specified)	1.0%	x	-23.9%	0.4%	8.8%	5.6%
O=C(Nc1ccc(O)c2c(=O)cc(-c3cccc(Cl)c3)oc12)c1cccc(Cl)c1	-4.8%	x	8.2µM*	-7.6%	7.31µM*	-2.4%
Cc1cccc(CNC(=O)CSCc2cnn(-c3ccccc3)c2-n2cccc2)c1	-7.8%	7.6%	u	22.9%	u	x
Cc1ccc2c(C)c(C(=O)N(Cc3ccc(N(C)C)cc3)Cc3ccco3)oc2c1C	-6.0%	11.0%	13µM*	14.8%	u	x
Cc1ccccc1CN1C(=O)CN(S(C)(=O)=O)CC1(C)C(=O)NCc1ccccc1 (stereo unspecified)	x	x	-6.4%	x	-5.6%	-1.2%
CC1CC1C(=O)N1CCN(S(=O)(=O)c2cc(C(F)(F)F)cc(C(F)(F)F)c2)CC1 (stereo unspecified)	-16.5%	0.1%	u	-10.9%	16.4µM*	-5.8%
COc1ccc(CN2C(=O)C(CC(C)C)Nc3ncnc(N4CCOCC4)c32)cc1 (stereo unspecified)	-18.4%	0.8%	-9.4%	-4.7%	3.0%	-18.3%
COc1ccc(CN(C)C(=O)Cn2ccsc2=N)cc1OC	-4.1%	x	2.6%	8.2%	-15.6%	u
CC(C#N)Sc1nnc(Nc2ccccc2)s1 (stereo unspecified)	-9.2%	-2.5%	18.4µM*	-3.6%	-105.6%	-14.2%
Cn1c(=O)c2c(ncn2CC(=O)OCC(=O)c2ccc(Br)cc2)n(C)c1=O	x	x	25.9µM*	x	16.4µM*	-24.9%
Cc1cc(C(=O)NN)c(C)o1	-3.5%	5.8%	11.3%	-16.1%	1.2%	-5.3%
Cc1ccc(NS(=O)(=O)c2c(C)[nH]c(C)c2C(=O)N2CCCC2)cc1Cl	0.3%	7.2%	u	6.6%	u	-3.5%
CCOc1ccc(CNC(=O)c2ccc(Sc3ccc(Cl)cc3)c(NC(C)=O)c2)cc1OC	-3.6%	5.2%	20.6µM*	-5.6%	u	-6.8%
SMILES	KAT2A inh	TDP1 inh	DT40 TDP1 no CPT	VDR inhibitor	TDP1 cell CPT	PLK1 PBD block
Cc1c(CN(C)C(=O)/C=C/c2ccc([N+](=O)[O-])cc2)cnn1C	19.7%	3.0%	u	6.9%	23.1µM*	-3.4%
COc1cc(CNc2ccc(O)cc2)cc(Br)c1OCc1ccccc1F	u	-1.8%	u	35.5µM*	16.4µM*	-1.6%
COc1ccc(-n2c(C)nc3cc(C(=O)NC4CCCC4)ccc32)cc1	-5.7%	2.8%	-1.7%	u	-27.1%	x
Cc1ccc(C)c(Cn2c(CN(C)Cc3ccccc3)nc3c2c(=O)n(C)c(=O)n3C)c1	-11.1%	4.9%	14.6µM*	-22.7%	18.4µM*	-2.4%
O=C(O)C[C@H]1c2ccccc2S(=O)(=O)N1C1CCCC1	x	x	-16.7%	4.1%	u	-18.7%
Cn1nc(C(=O)NC2CCCCC2)c2c1-c1ccccc1SC2	-6.6%	x	u	-19.2%	25.9µM*	-14.7%
COc1ccc(O)c(CN2CC3CCC(CC3)C2)c1	x	x	u	-10.3%	23.1µM*	-3.1%
COc1cc(=O)n2c(c1C(=O)N(C)Cc1nonc1C)CCN(C(=O)c1cc(C)ccc1C)CC2	x	x	-3.8%	x	5.7%	x
COc1cc2cc(C(c3nnnn3C3CCCCC3)N(C)C3CCCCC3)c(=O)[nH]c2cc1OC (stereo unspecified)	-14.3%	6.3%	u	-9.1%	23.1µM*	-5.8%
CCOC(=O)c1c(C)oc2c1cc(NS(=O)(=O)c1ccc(C(=O)O)cc1)c1ccccc12	-7.1%	10.8%	-29.9%	-1.9%	-8.9%	26.7µM*
O=C(Nc1cccc(S(=O)(=O)NC2=NCCC2)c1)c1ccccc1	-1.4%	-0.8%	u	5.6%	4.3%	-2.8%
Cc1noc(NS(=O)(=O)c2ccc(NC(=O)NC(C)(C(F)(F)F)C(F)(F)F)cc2)c1C	17.1%	x	-13.3%	12.0%	-16.8%	-8.5%
CCc1ccc(NC(=O)C2CCN(S(=O)(=O)c3ccc4c(c3)N(C(C)=O)CCO4)CC2)cc1	-22.9%	6.6%	18.4µM*	-13.4%	-28.1%	-8.6%

Screening results from PubChem.
